Compounds with a hit are over-represented: about 4.5% of the library has one in this group of screens.
Gli-Sufu block = Gli-Sufu pathway antagonism; Sufu-KO-LIGHT fibroblasts, Gli luciferase reporter luminescence; 0.74% of 340,000 active; AID 588413; inhibition, % at 5 µM;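 active = inhibition above about 55%, limit read from the data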;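 note: 0% = DMSO-treated cells and 100% = wells with medium but no cells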
aSyn UTR inh = 5' untranslated region of α-synuclein, MLPCN primary screen | alpha-synuclein 5'UTR reporter, inhibitor activity | inhibition, % (tested at 7.5 µM) | 0.82% of 300,000 active; in the data active = inhibition above about 60%;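 note: H4 neuroglioblastoma cells stably carrying SNCA 5'UTR luciferase fusion; 0% = DMSO wells and 100% = positive control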
Mdm2-MdmX inh = human Mdm2/MdmX binding inhibition | O15151+Q00987 | SaOS-2 split-luciferase Mdm2/MdmX complementation, luminescence | 3% of 330,000 active | inhibition, % at 8 µM;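 active = inhibition of at least 50% at 8 µM in the primary screen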
Target sequence (O15151 whole entry, looked up): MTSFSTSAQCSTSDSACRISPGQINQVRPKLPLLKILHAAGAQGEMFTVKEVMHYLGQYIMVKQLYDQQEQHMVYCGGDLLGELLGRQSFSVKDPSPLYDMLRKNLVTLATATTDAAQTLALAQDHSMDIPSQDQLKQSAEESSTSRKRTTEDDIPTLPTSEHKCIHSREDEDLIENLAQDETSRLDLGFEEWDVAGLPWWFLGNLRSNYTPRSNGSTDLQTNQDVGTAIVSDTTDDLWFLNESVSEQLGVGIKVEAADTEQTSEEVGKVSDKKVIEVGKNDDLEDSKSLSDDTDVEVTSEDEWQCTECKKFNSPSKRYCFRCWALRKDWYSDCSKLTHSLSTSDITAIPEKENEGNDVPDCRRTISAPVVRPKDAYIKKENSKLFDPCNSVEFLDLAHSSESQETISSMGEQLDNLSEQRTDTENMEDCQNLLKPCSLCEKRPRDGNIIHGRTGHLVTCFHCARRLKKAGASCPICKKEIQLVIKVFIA
Target sequence (Q00987 whole entry, looked up): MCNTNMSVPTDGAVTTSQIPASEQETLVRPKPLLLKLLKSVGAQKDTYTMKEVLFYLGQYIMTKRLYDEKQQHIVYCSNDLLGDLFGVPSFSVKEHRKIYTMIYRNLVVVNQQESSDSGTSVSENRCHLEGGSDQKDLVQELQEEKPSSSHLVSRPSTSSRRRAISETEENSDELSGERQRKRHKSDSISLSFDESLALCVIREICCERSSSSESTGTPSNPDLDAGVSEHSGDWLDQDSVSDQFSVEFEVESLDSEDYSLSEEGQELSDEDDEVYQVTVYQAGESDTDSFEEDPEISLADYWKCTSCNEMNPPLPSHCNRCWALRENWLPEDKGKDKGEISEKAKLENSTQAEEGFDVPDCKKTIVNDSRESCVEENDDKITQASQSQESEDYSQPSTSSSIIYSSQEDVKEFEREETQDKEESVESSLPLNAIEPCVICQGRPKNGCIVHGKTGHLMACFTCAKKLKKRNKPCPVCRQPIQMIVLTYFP
CSC inhib = blocks cancer stem cells; cancer stem cell-like cells viability, luminescence; inhibition, % at 7.5 µM; 1.1% of 300,000 active; in the data active = inhibition above about 75%; tested in HMLE shEcad cells
697 NFkB inh = inhibitors of the PMA/ionomycin-induced NF-kB reporter in 697 B cells; 697 B-cell NF-kB luciferase reporter, 16 h; inhibition, % at 4 µM; 0.33% of 330,000 active; in the data active = inhibition above about 35%
Jurkat NFkB inh = inhibitors of the PMA/ionomycin-induced NF-kB reporter in Jurkat cells | inhibition, % at 4 µM | AID 435003 | 0.53% of 330,000 active | PMA/ionomycin-induced NF-kB luciferase reporter, luminescence; in the data active = inhibition above about 50%
Mdm2-MdmX conf = confirmation of human Mdm2/MdmX interaction inhibitors; shares compounds with Mdm2-MdmX inh; Mdm2-MdmX binding, luminescent assay; inhibition, % at 8 µM; 55% of 10,000 active; AID 489028; in the data active = inhibition above about 40%
Full FLuc ctr = full-length luciferase inhibition in Mdm2/MdmX counter-screen | AID 504607 | shares compounds with Mdm2-MdmX inh | inhibition, % at 8 µM | SaOS-2 full-length luciferase counterscreen, luminescence | 77% of 6,200 active;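 active = mean inhibition at 8 µM reaching about 37%, which flags the compound as non-specific, limit read from the data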;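 note: p53-null SaOS-2 cells with luciferase driven by a doxycycline-inducible promoter; compound on cells about two nights before reading with doxycycline added after day one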
The depositor's hits bear a star.

How did Cn1nc(C(F)(F)F)c2cc(C(=O)Nc3ccc(F)cc3)sc21 do in these assays?
Gli-Sufu block: 13.9; aSyn UTR inh: 2.5; Mdm2-MdmX inh: 9.5; CSC inhib: 6.2; 697 NFkB inh: 11.4; Jurkat NFkB inh: -1.9

How did CCc1nnc(NC(=O)c2nc(S(=O)(=O)Cc3cccc(C)c3)ncc2Cl)s1 do in these assays?
Gli-Sufu block: 37.1; aSyn UTR inh: -114.5; Mdm2-MdmX inh: 100.3*; CSC inhib: 109.6*; 697 NFkB inh: -122.5; Jurkat NFkB inh: 7.0; Mdm2-MdmX conf: 99.0*; Full FLuc ctr: 51.2*

How did CCOc1ccc(NC(=NCc2ccc3c(c2)OCO3)SC2CC(=O)N(c3ccc(C(=O)O)cc3)C2=O)cc1 (stereo not drawn) do in these assays?
Gli-Sufu block: 12.5; aSyn UTR inh: -11.3; Mdm2-MdmX inh: 13.5; CSC inhib: -8.5; 697 NFkB inh: 10.8; Jurkat NFkB inh: -2.6

How did C[C@@]12C(=O)Nc3cc(Cl)ccc3C(=O)N1[C@H]1c3cc(Cl)ccc3OC[C@@H]1[C@@H]2c1ccccc1 do in these assays?
Gli-Sufu block: 4.0; Mdm2-MdmX inh: 60.8*; 697 NFkB inh: 6.2; Jurkat NFkB inh: 2.4; Mdm2-MdmX conf: 25.9

Results for O=C(COC(=O)c1ccc(CO)cc1)Nc1ccc(OC(F)F)cc1 ?
Gli-Sufu block: -4.7; aSyn UTR inh: 6.6; Mdm2-MdmX inh: 1.6; CSC inhib: 7.4; 697 NFkB inh: 3.7; Jurkat NFkB inh: 1.8

What do the screens show for `COc1cccc(CN2CCC(N(CCc3ccccc3)Cc3ccccc3)CC2)c1OC`?
Gli-Sufu block: 17.5; aSyn UTR inh: 15.3; Mdm2-MdmX inh: 60.8*; CSC inhib: 76.8*; 697 NFkB inh: -28.8; Jurkat NFkB inh: 0.7; Mdm2-MdmX conf: 28.1

How did CCCCCCCCCCCC(=O)c1c(O)cccc1O do in these assays?
Gli-Sufu block: 1.3; aSyn UTR inh: 8.2; Mdm2-MdmX inh: 17.5; CSC inhib: -5.0; 697 NFkB inh: -0.2; Jurkat NFkB inh: -9.5

How did O=C(Nc1nc2c(s1)CCCC2)c1ccc(Br)o1 do in these assays?
Gli-Sufu block: 5.4; aSyn UTR inh: -41.1; Mdm2-MdmX inh: -155.8; CSC inhib: -16.3; 697 NFkB inh: -186.4; Jurkat NFkB inh: -95.1

How did CCCC(=O)NC(c1ccccc1)c1ccc2cccnc2c1O (stereo not drawn) do in these assays?
Gli-Sufu block: -10.8; aSyn UTR inh: 65.4*; Mdm2-MdmX inh: 79.4*; CSC inhib: 107.9*; 697 NFkB inh: -38.1; Jurkat NFkB inh: 39.2; Mdm2-MdmX conf: 89.0*; Full FLuc ctr: 49.0*

How did O=C(Nc1ccccc1C(=O)OCC(=O)c1c[nH]c2ccccc12)c1ccco1 do in these assays?
Gli-Sufu block: -15.1; aSyn UTR inh: -58.1; Mdm2-MdmX inh: -0.3; CSC inhib: -20.2; 697 NFkB inh: -20.0; Jurkat NFkB inh: -4.9

What do the screens show for `CN(c1ccccc1)S(=O)(=O)c1cccc2ccccc12`?
Gli-Sufu block: 2.8; aSyn UTR inh: 1.0; Mdm2-MdmX inh: 9.7; CSC inhib: 6.0; 697 NFkB inh: -28.3; Jurkat NFkB inh: -2.1

How did COc1ccc(OCc2cc(=O)[nH]c3ccccc23)cc1 do in these assays?
Gli-Sufu block: 27.1; aSyn UTR inh: 6.4; Mdm2-MdmX inh: 10.1; CSC inhib: 6.3; 697 NFkB inh: -7.9; Jurkat NFkB inh: -15.0

How did COc1ccc(OC)c(NC(=O)C2CC(=O)N(Cc3ccco3)C2)c1 (stereo not drawn) do in these assays?
Gli-Sufu block: -9.8; Mdm2-MdmX inh: 26.8; 697 NFkB inh: 12.8; Jurkat NFkB inh: 4.6

Results for Cc1sc(NC(=O)c2cc(-c3ccc(Cl)cc3)nc3ccccc23)c(C(N)=O)c1C ?
Gli-Sufu block: 14.9; aSyn UTR inh: 2.3; Mdm2-MdmX inh: 73.3*; CSC inhib: 46.9; 697 NFkB inh: 3.1; Jurkat NFkB inh: 6.5; Mdm2-MdmX conf: 39.8; Full FLuc ctr: 76.2*

What do the screens show for `CC(=O)Nc1ccc(NC(=O)Cn2c(=O)n(-c3ccc(C)cc3)c(=O)c3oc4ccccc4c32)cc1`?
Gli-Sufu block: 5.7; aSyn UTR inh: 14.9; Mdm2-MdmX inh: 9.3; CSC inhib: 7.4; 697 NFkB inh: 7.6; Jurkat NFkB inh: -0.9

What do the screens show for `O=C1CN(C(=O)CSc2ccccn2)c2ccccc2N1`?
Gli-Sufu block: 1.8; Mdm2-MdmX inh: 25.0; CSC inhib: -12.0; 697 NFkB inh: 8.2; Jurkat NFkB inh: 4.5

Results for Cc1cc(C[n+]2ncsc2N)c2ncccc2c1 ?
Gli-Sufu block: 1.9; aSyn UTR inh: -15.4; Mdm2-MdmX inh: 98.7*; CSC inhib: -7.0; 697 NFkB inh: 8.9; Jurkat NFkB inh: -4.1; Mdm2-MdmX conf: 17.4

How did COc1cc2c(cc1NC(=O)CSc1nnnn1-c1ccccc1)oc1ccccc12 do in these assays?
Gli-Sufu block: 0.8; aSyn UTR inh: 0.2; Mdm2-MdmX inh: 71.3*; CSC inhib: -17.8; 697 NFkB inh: -1.5; Jurkat NFkB inh: -0.2; Mdm2-MdmX conf: 33.0

How did NCCCn1c(C(=O)c2cc(Cl)c(N)c(Cl)c2)c2ccc([N+](=O)[O-])cc2[n+]1[O-] do in these assays?
Gli-Sufu block: 51.6; aSyn UTR inh: 100.5*; Mdm2-MdmX inh: 65.8*; CSC inhib: 50.8; 697 NFkB inh: -216.8; Jurkat NFkB inh: 33.5; Mdm2-MdmX conf: 53.5*; Full FLuc ctr: 63.3*

Results for O=C(NC(Cc1c[nH]c2ccccc12)C(=O)O)c1cccs1 (stereo not drawn) ?
Gli-Sufu block: -1.2; aSyn UTR inh: 5.3; Mdm2-MdmX inh: 2.7; CSC inhib: 10.7; 697 NFkB inh: 2.6; Jurkat NFkB inh: 7.0

Results for COc1ccc(C2c3ccc4ccccc4c3Oc3ncn(CCO)c(=N)c32)cc1 (stereo not drawn) ?
Gli-Sufu block: 14.3; aSyn UTR inh: -13.6; Mdm2-MdmX inh: 97.3*; CSC inhib: 34.8; 697 NFkB inh: 0.6; Jurkat NFkB inh: 29.0; Mdm2-MdmX conf: 51.5*; Full FLuc ctr: 76.0*

How did C/C(=N\NC(=O)c1nnn(-c2nonc2N)c1-c1cccs1)c1ccc(O)cc1 do in these assays?
Gli-Sufu block: -9.2; aSyn UTR inh: -1.4; Mdm2-MdmX inh: -4.7; CSC inhib: -4.1; 697 NFkB inh: -1.5; Jurkat NFkB inh: 9.7

What do the screens show for `CC(NCCC(c1ccccc1)c1ccccc1)c1ccccc1` (stereo not drawn)?
Gli-Sufu block: 6.1; aSyn UTR inh: -2.4; Mdm2-MdmX inh: 58.1*; CSC inhib: 18.2; 697 NFkB inh: -8.0; Jurkat NFkB inh: 0.5; Mdm2-MdmX conf: 15.9

What do the screens show for `C/C(=N/NC(=O)c1nnn(-c2nonc2N)c1-c1ccccc1)c1ccncc1`?
Gli-Sufu block: -4.5; aSyn UTR inh: 2.8; Mdm2-MdmX inh: 23.6; CSC inhib: -4.3; 697 NFkB inh: 18.3; Jurkat NFkB inh: 21.3

Screens from PubChem.
